For 89 compounds, outcome results are on record in PubChem BioAssay AID2253 (Southern Research Specialized Biocontainment Screening …, 2010).

Molecules are shown by their SMILES. Screen size: about 2,200 compounds; about 1,300 (59%) were called active. No rule for the calls is given here. The set was probably picked from earlier hits. Only a sample is shown. Measured potencies and affinities stand elsewhere.

This assay can be described thus: THP-1 cell cytotoxicity, dose response, cytotoxicity control for Salmonella PhoP regulon inhibitors, S. typhimurium screen hits (AID 2253). The note with it: THP-1 viability, CellTiter-Glo luminescence, 72 h; series mostly up to 50 µM.
Turning to `CC1(C)CC(=O)C(/C=N/c2ncccc2C(=O)O)=C(O)C1`, the compound was called inactive.
Next, `O=C(NC(CO)C(O)c1ccc([N+](=O)[O-])cc1)C(Cl)Cl` (centres undefined): “inactive”.
Next, `Cc1cc(-c2csc(N)n2)c(C)n1C`: “inactive”; `Cc1ccc(-n2c(C)cc(-c3csc(N)n3)c2C)cc1`: “inactive”.
As for `Cc1ccccc1NC(=O)c1ccc(-n2cncn2)nc1`, the result was inactive.
Under `O=C1C(c2ccc(F)cc2)N(Cc2ccc3c(c2)OCO3)C(=O)CN1C1CCCCCC1` (centres undefined) stands “inactive”.
Next, `C/C(=N\n1nnnc1Nc1ccccc1)c1ccc(N)cc1`: “inactive”; `Nc1ccc(Nc2ccccc2)c(Cl)c1`: “inactive”.
Next, `CCn1cc(C(=O)O)c(=O)c2cc(F)c(N3CCN(C(=S)NC(=O)c4ccccc4Cl)CC3)cc21`: “inactive”.
As to `COc1ccc(Cl)cc1-c1nc(SCC(N)=O)n[nH]1`, the compound was called inactive.
Under `CSCCC(NC(=O)c1cccc(C)c1)C(=O)OCC(=O)NC(=O)c1cccn1C` (centres undefined) stands “inactive”; under `COC(=O)c1sccc1NC(=O)c1cccnc1`, “inactive”.
Turning to `CC(=O)Nc1ccc(OC(=O)c2cccnc2)cc1`, the compound was called inactive.
Take `Cc1cc(-c2csc(NC(=O)c3ccc(S(=O)(=O)N(C)C)cc3)n2)c(C)n1-c1ccccc1`: the compound was called inactive.
Under `CC(=O)Nc1ccc(C(=O)Nc2nc(-c3cc(C)n(Cc4ccccc4)c3C)cs2)cc1` stands “inactive”; under `O=C(/C=C/c1ccco1)N/C(=C\c1ccccc1)C(=O)NCCc1nc2ccccc2[nH]1`, “inactive”.
As for `Cc1ccc2c(CN3CCC(C)CC3)cc(=O)oc2c1`, the result was inactive.
Take `N#Cc1nc(-c2ccco2)oc1NCCCN1CCOCC1`: the compound was classed as inactive.
Under `N#CC1=C(N)SC(N)=C(C#N)C1c1ccc([N+](=O)[O-])cc1` stands “inactive”; under `CC1CCCCN1CCNS(=O)(=O)c1ccc2c(c1)oc(=O)n2C` (centres undefined), “inactive”; under `Cn1nnnc1SCC(=O)NC1CCCCC1`, “inactive”.
Next, `CC1(C)CC(=O)C2=C(C1)N(Cc1ccccc1)C(=O)C2(O)C(F)(F)F` (centres undefined): “inactive”; `C/C(=N/Nc1nc(-c2ccc(Cl)cc2)cs1)c1cccs1`: “inactive”; `CCc1c(C)c2cc(Cl)c(O)c(CN3CCCCC3)c2oc1=O`: “inactive”.
Under `O=C(CCc1ccccc1)Nc1nc2ccc(S(=O)(=O)N3CCOCC3)cc2s1` stands “inactive”; under `O=C(NCc1cn2ccsc2n1)Nc1ccc(Cl)cc1`, “inactive”; under `COc1ccccc1CNc1nc2nc(C)c(C)c(=O)n2[nH]1`, “inactive”.
For the compound `O=C(c1cnsn1)N1CCN(c2ccccc2)CC1`, the compound was called inactive.
Next, `O=C1CC(c2ccccc2)n2nc(NC(=O)c3ccccc3)nc2N1` (centres undefined): “inactive”; `Cc1nc(N2CCN(c3ccccc3)CC2)nc2c1C(=O)CC(C)C2` (centres undefined): “inactive”; `CCC(CC)NC(=O)COC(=O)c1ccc(OCC(=O)Nc2ccccc2OC)c(OC)c1`: “inactive”.
Under `Cc1ccc(CNC(=O)Nc2cccs2)cc1` stands “inactive”; under `CCn1c(=O)c(=O)[nH]c2cc(C(=O)NCC3CCCCC3)ccc21`, “inactive”.
Under `O=C1c2ccccc2C(=O)N1c1cccc(-c2csc(Nc3ccc4c(c3)OCO4)n2)c1` stands “inactive”; under `Oc1ccc(Nc2nc(-c3cccs3)cs2)cc1`, “inactive”; under `c1ccc2[nH]c(CSc3nccs3)nc2c1`, “inactive”.
For the compound `Cn1c(COc2ccccc2)nnc1SCc1nc2ccccc2[nH]1`, the call was inactive.
Under `Cc1nn2c(=O)cc(CSc3nc4ccccc4[nH]3)nc2s1` stands “inactive”; under `O=C1NC(=O)C(=C2CCCCCC2)S1`, “inactive”.
`Cc1ncoc1C(=O)Nc1cccc(Cl)c1`: the compound was called inactive.
Under `CS(=O)(=O)c1ccc([C@@H](O)[C@@H](CF)NC(=O)C(Cl)Cl)cc1` stands “inactive”; under `CC(=O)C1=C(C)Nc2ncnn2C1c1ccccc1OCc1ccccc1` (centres undefined), “inactive”.
Next, `COC(=O)CN1C(c2ccc(OC)cc2)=Nc2ccc(Cl)cc2C1c1ccccc1` (centres undefined): “inactive”; `O=C(c1ccccc1)c1nc2ccccc2n(CCCn2c(=O)c(C(=O)c3ccccc3)nc3ccccc32)c1=O`: “inactive”.
Next, `CC[C@H]1OC(=O)[C@H](C)[C@@H](O[C@H]2C[C@@](C)(OC)[C@@H](O)[C@H](C)O2)[C@H](C)[C@@H](O[C@@H]2O[C@H](C)C[C@H](N(C)C)[C@H]2O)[C@](C)(O)C[C@@H](C)CN(C)[C@H](C)[C@@H](O)[C@]1(C)O`: “inactive”; `CC[C@H]1OC(=O)[C@H](C)[C@@H](O[C@H]2C[C@@](C)(OC)[C@@H](O)[C@H](C)O2)[C@H](C)[C@@H](O[C@@H]2O[C@H](C)C[C@H](N(C)C)[C@H]2O)[C@](C)(O)C[C@@H](C)[C@@H]2N[C@@H](COCCOC)O[C@H]([C@H]2C)[C@]1(C)O`: “inactive”.
As for `COc1ccccc1CC(=O)N1CCN(c2ccccn2)CC1`, the result was inactive.
Under `COCC(=O)N(Cc1ccco1)c1nnc(C2CCOC2)s1` (centres undefined) stands “inactive”; under `COc1ccc(OC)c(NC(=O)c2cc3c(Cl)nc4ccccc4c3s2)c1`, “inactive”; under `COc1ccc(C(=O)NCCC2=CCCCC2)cc1OC`, “inactive”.
Next, `C=CCNc1nnc(Cl)c2ccccc12`: “inactive”; `Cc1ccc2[nH]c3c(=O)n(CCc4cnc[nH]4)cnc3c2c1`: “inactive”; `O=P(Cc1cc[n+]([O-])cc1)(c1ccccc1)c1ccccc1`: “inactive”.
Take `NC(=S)c1cc2ccc(O)cc2oc1=O`: the compound was classed as inactive.
Under `O=C(NCc1cccs1)Nc1cccs1` stands “inactive”.
For the compound `Cn1ncc(Br)c1C(=O)NCc1cccs1`, the outcome was inactive.
Next, `CC(C)=CCN1CCN(Cc2ccoc2)CC1CCO` (centres undefined): “inactive”.
`COc1ccc(NC(=O)CSc2nc(C)cs2)cc1OC`: the compound was classed as inactive.
Turning to `CSC(=NS(=O)(=O)c1ccccc1)SC`, the compound was called inactive.
Next, `CCn1nc(C(=O)NCc2ccco2)c(Cl)c1Cl`: “inactive”; `O=C(NCc1ccco1)C1CC(=O)N(CCc2ccccc2)C1` (centres undefined): “inactive”.
On to `O=C(CNc1ccccc1)Nc1ccc(F)cc1`, for which the result was inactive.
Under `CCN(CC(=O)Nc1ccc(N2CCOCC2)cc1)Cc1nc2ccccc2c(=O)[nH]1` stands “inactive”.
Under `Cc1c(C(c2cccc([N+](=O)[O-])c2O)c2c(C)n(C)n(-c3ccccc3)c2=O)c(=O)n(-c2ccccc2)n1C` stands “inactive”; under `Cc1ccc(CNC(=O)c2cccc(S(C)(=O)=O)c2)cc1`, “inactive”; under `CN(C)C(=O)c1cn(N(C)c2ncc(C(F)(F)F)cc2Cl)c(=O)c2ccccc12`, “inactive”.
Next, `CCOc1cc(C2Nc3cccc4cccc(c34)N2)ccc1O`: “inactive”; `COc1cc(C2Nc3cccc4cccc(c34)N2)cc(OC)c1O`: “inactive”; `NC(=O)c1ccccc1NC(=O)/C=C/C(=O)O`: “inactive”.
Consider `COc1ccc(NC(=O)c2sccc2SCC#N)cc1`, for which the outcome was inactive.
Next, `COC(=O)C1(O)CC(C(C)C)=NN1C(=O)c1ccc(Cl)cc1` (centres undefined): “inactive”; `CCCCn1cnc2sc(-c3ccccc3)cc2c1=O`: “inactive”; `CCn1cc(C(=O)O)c(=O)c2cc(F)c(N3CCNCC3)cc21`: “inactive”.
Next, `CC(=O)Nc1ccc(C(=O)N2CCN(C(=O)c3ccco3)CC2)cc1`: “inactive”; `COc1cc(OC)c(NC(=O)Nc2ccc(OC)c(OC)c2)cc1Cl`: “inactive”.
`CCn1cc(C(=O)O)c(=O)c2cc(F)c(N3CCN(C)CC3)cc21`: the call was inactive.
Under `COC(=O)CCC(=O)Nc1ccc(Cl)c(Cl)c1` stands “inactive”; under `Cc1ccc(NC(=O)COc2ncnc3c(Cl)cc(Cl)cc23)cc1[N+](=O)[O-]`, “inactive”.
Under `O=C1OCC(CO)(CO)N=C1NNc1ccc(Cl)c(Cl)c1` stands “inactive”; under `CC(C)Cc1oc(C(=O)O)cc1CN`, “inactive”.
Take `Cc1ccc(CNc2oc(-c3cccs3)nc2C#N)cc1`: the compound was called inactive.
Under `CC1C(C#N)=C(N)OC2=C1C(=O)CCC2` (centres undefined) stands “inactive”; under `CCCCN(CCCC)C(=O)c1cn(CC)c2cc(N3CCN(C)CC3)c(F)cc2c1=O`, “inactive”; under `Cc1[nH][nH]c(=O)c1C(c1ccc(O)c([N+](=O)[O-])c1)c1c(C)[nH][nH]c1=O`, “inactive”.
Next, `COc1cc(CNCc2ccccn2)ccc1OCC(=O)NC(C)(C)C`: “inactive”.
Under `O=C(CN(c1ccc(F)cc1)S(=O)(=O)c1ccc2c(c1)OCCO2)NCc1cccnc1` stands “inactive”; under `COCCn1cc(C(=O)N2CCC(C)CC2)c2c3ccccc3n(C)c2c1=O`, “inactive”.
As to `Cc1ccc(S(=O)(=O)N2CCC(C(N)=O)CC2)c(C)c1C`, the compound was classed as inactive.
For `O=C(NCc1cccs1)[C@@H]1CSC2c3ccccc3C(=O)N21` (some centres undefined), the result was inactive.
